This is one part of a sample in which hits are shown more often than they occur.
Tb PYK inh: T. brucei pyruvate kinase inhibition; Potency, µM (top dose mostly 76.8 µM), actives largely listed as inhibitors; hit rate 0.12% among 410,000; Q57TT1; TbPYK enzyme, Kinase-Glo Plus ATP luminescence, 45 min; note: nearly all actives have a fitted effect of over 50% in size
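Assay buffer: 50 mM TEA pH 7.2, 100 mM KCl, 10 mM MgCl2, 0.05% BSA, 0.01% Tween-20. Pyruvate kinase from T. brucei plus substrate met compound, then ADP (130 uM final). Luminescence was read post 45 min RT.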
Shiga toxin inh: blocks Shiga toxin action in Vero cells; Vero cells, Shiga toxin protein synthesis inhibition reporter; inhibition, % at 38.7 µM; hit rate 9.2% among 290,000; AID 2315; in the data active = inhibition mostly above about 28%, no sharp cut-off; inactive = mostly below about 43%
Cycloheximide cs: counter-screen hit for Shiga toxin inhibitors, cycloheximide | cell reporter, cycloheximide protein synthesis inhibition counterscreen | max response, % | hit rate 12% among 300,000 | AID 2314; in the data active = max response mostly above about 13%, no sharp cut-off; inactive = mostly below about 14%; note: read at 38.3 µM for the half of the compounds with a filed dose
FBPA Giardia inh: Giardia lamblia aldolase inhibition; A8B2U2; purified Giardia FBPA; Potency, µM (top dose mostly 59.6 µM), actives largely listed as inhibitors; hit rate 0.71% among 290,000; AID 2451; note: nearly all actives have a fitted effect of over 55% in size
Target sequence (A8B2U2 whole entry, looked up): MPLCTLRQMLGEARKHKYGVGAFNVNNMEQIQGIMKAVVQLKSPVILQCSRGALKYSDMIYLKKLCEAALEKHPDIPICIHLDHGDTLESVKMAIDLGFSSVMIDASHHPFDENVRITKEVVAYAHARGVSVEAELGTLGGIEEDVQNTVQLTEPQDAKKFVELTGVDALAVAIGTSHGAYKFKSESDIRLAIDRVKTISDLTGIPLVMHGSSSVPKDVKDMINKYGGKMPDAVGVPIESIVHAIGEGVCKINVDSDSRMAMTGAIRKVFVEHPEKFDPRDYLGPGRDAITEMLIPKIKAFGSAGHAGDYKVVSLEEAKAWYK
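Giardia FBPA (40 nM reagent) was preincubated 10 min at RT with compound (up to 57.5 uM final), then substrate plus GAPDH/TPI/NAD/arsenate coupling system with diaphorase/resazurin was added; resorufin fluorescence (525/598 nm) was read after 20 min.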
LmPK inh: blocks Leishmania mexicana pyruvate kinase activity. purified LmPK, Kinase-Glo ATP luminescence, 1 h. Q27686. AID 1721. hit rate 0.37% among 290,000. Potency, µM (doses to about 57.5 µM), actives largely listed as inhibitors
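ATP generated from ADP (0.1 mM) and PEP (0.5 mM) by 0.1 nM LmPK over 1 h at room temperature (pH 7.2 imidazole buffer) was detected by coupled luciferase luminescence. Values were normalized to uninhibited and no-enzyme wells.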
RE007 growth inh: less growth of the S. pombe RE007 Vpr strain. Potency, µM (doses to about 92.2 µM), usual class: inhibitors. hit rate 0.21% among 360,000. AID 651644. S. pombe RE007 Vpr strain, BacTiter-Glo ATP luminescence, 24 h; active = well fitted falling curve with a large enough effect; inconclusive = small, poorly fitted or top-dose-only effect; inactive = no such curve, though single readings can be large or run the other way; note: nearly all actives have a fitted effect of over 50% in size
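Fission yeast strain RE007, carrying one chromosomally integrated HIV-1 vpr copy, was seeded at OD 0.01 in PMG+AL medium with 23 nL pinned compound. After 24 h at 30 °C and 99% humidity, viability was read by BacTiter-Glo luminescence.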
Numbers stand for hits; - = inactive; ? = inconclusive; . = not tested or not shown; [ ] = dose if it differs, or a comment. Unless noted, calls come from the whole dose curve; as a rule, active = well fitted curve in the direction sought with a large enough effect; inconclusive = small, poorly fitted or top-dose-only effect, or another doubt; inactive = no such curve, though single readings can be large; an effect the other way counts as inactive or inconclusive.

SMILES	Tb PYK inh	Shiga toxin inh	Cycloheximide cs	FBPA Giardia inh	LmPK inh	RE007 growth inh
Cc1oc2c(c1C(=O)N1CCC(C)CC1)C(=O)c1ccccc1C2=O	-	-	-	?	-	-
Cc1cccc(NC(=O)c2c(NC(=O)c3ccccc3)sc3c2CCCC3)c1	?	-	-	.	.	.
Cc1cccc(-n2ncc3c(N(CCO)CCO)ncnc32)c1	-	64.9	27.2	-	-	-
COc1cc(C(=O)Nc2ccc(C)cc2)c2ccccc2n1	-	-	-	-	-	-
O=C(CS(=O)(=O)Cc1ccccc1)NCc1ccccc1Cl	-	-	-	.	-	-
O=C(O)/C=C/c1cnn(-c2ccccc2)c1	-	-	20.6	-	?	-
O=C1OC(c2ccccc2)=N/C1=C\C=C\c1ccccc1[N+](=O)[O-]	-	-	-	-	-	.
O=C(C1=NNCC1c1ccccc1)C1OC1c1ccccc1 (configuration not stated)	-	33.8	11.8	-	-	-
CC(/C=C/c1ccc2c(c1)OCO2)=N\NC(=O)c1ccccc1	-	152	41	-	-[11.5 µM]	-
COc1ccc(COC(=O)CCc2c[nH]c3ccccc23)cc1F	-	.	.	.	.	-
CCN1C(=O)C(C(=O)Nc2ccc(OC)cc2)C2CC1(C)Oc1ccccc12 (configuration not stated)	-	46	-	-	-	-
N=c1c2c(ncn1Cc1ccco1)Oc1cc(O)ccc1C2c1ccccc1 (configuration not stated)	-	-	-	-	-	-
CCc1ccccc1NC(=O)CCc1c(C)nc2cc(-c3ccccc3)nn2c1C	-	.	.	.	.	.
CN(C)C(=O)COc1ccc2cc(-c3ccccc3)c(=O)oc2c1	-	54	25	-	-	-
Cc1ccc(C(=O)Nc2ccc(NC(=O)c3ccco3)c(C)c2)cc1	-	49.0	30.6	-	-	-
O=C(CSc1nc2ccccc2o1)Nc1nc2ccccc2s1	-	49	43	-	-	-
O=C(c1ccccc1)c1nnc(-c2ccccc2F)o1	-	69	45	-	14µM	-
COc1ccc(-c2nnc(N)s2)cc1	-	-	37	-	-	-
COc1ccc(C(=O)N2CCC3(CC2)CCN(C(c2ccccc2)c2ccccc2)CC3)cc1	-	.	.	-	.	.
Cc1ccc(CCN2CC(C(=O)NC3CCC(C)CC3)CC2=O)cc1 (configuration not stated)	-	.	.	.	.	-
CC(C)(CC(=O)O)CC(=O)N1CCCN(c2nc3ccc(Cl)cc3s2)CC1	-	67.3	16.2	-	-	-
COc1ccccc1OCCC(=O)OCC(=O)Nc1ccc2c(c1)OCCO2	-	.	.	.	.	-
CCN(CC)S(=O)(=O)c1cccc(C(=O)Nc2ccccc2C(=O)Nc2ccc(OC)cc2)c1	-	.	.	.	.	.
CSc1nnc(-c2ccccc2)o1	-	-	-	-	-	-
CCCOC(=O)c1ccc(NC(=O)CC(C)(C)C)cc1	-	54	34	-	-	-
SMILES	Tb PYK inh	Shiga toxin inh	Cycloheximide cs	FBPA Giardia inh	LmPK inh	RE007 growth inh
CN1CCN(c2ccc(NC(=O)COc3ccccc3Cl)cc2)CC1	-	76	26	-	-	-
Cc1c(-n2c(SCC(=O)C(C)(C)C)nc3ccccc3c2=O)c(=O)n(-c2ccccc2)n1C	-	-	-	-	-	-
Cc1ccc(/C=N/n2c(-c3ccccc3)n[nH]c2=S)cc1	?	.	-	-	-	-
COc1ccc(C=NCCCN2CCOCC2)cc1	-	-	-	-	-	-
Cn1cc(Br)c(C(=O)NC2CCCCCC2)n1	-	-	17	.	-	-
O=C(O)C(Oc1ccc2c(c1)oc(=O)c1ccccc12)c1ccccc1 (configuration not stated)	-	-	-	-	-	-
Cc1cccc(NC(=O)N2CCCCCC2)c1	-	55.9	38.0	-	-	-
Cc1ccc(-c2nc(Nc3ccc(O)cc3)c3ccccc3n2)cc1	-	-	14	-	-	-
Cc1ccc(Nc2nc(COC(=O)COc3ccc(C=O)cc3)cs2)cc1	-	69	25	-	-	-
Cc1ccc(-n2ncc3c(=O)n(CC(=O)N(C)C)cnc32)cc1C	-	-	14	-	-	-
CCOc1ccc(/C=N/Nc2ccccn2)cc1	-	69.9	34.1	-	?	-
O=c1oc(-c2cccs2)nc2sc3c(c12)CCCCC3	-	59	26	-	-	-
COc1cccc(C=NNc2nnc(NN=Cc3cccc(OC)c3OC)c3ccccc23)c1OC	-	.	.	.	.	-
Clc1ccccc1/C=N/c1cc(-c2ccccc2)nn1-c1ccccc1	-	51.6	32.9	-	-	-
COc1ccc(-c2nc(C)c(CCNC(=O)c3ccco3)s2)cc1	-	.	.	.	.	.
Cc1cc(C(=O)NC2CCC(C)CC2)c(C)o1 (configuration not stated)	-	80	52	.	-	-
CCCOc1ccc(Cn2c(=O)sc3ccccc32)cc1	-	.	.	.	.	.
CC(C)OCCCNC(=O)c1cc(-c2cccnc2)nc2ccccc12	-	-	-	-	-	-
COc1cccc(/C=N/NC(=O)CCn2nnc3ccccc32)c1	-	-	-	-	-	-
Cc1cc2c(Nc3cccc(O)c3)ncnc2s1	-	-	19	-	-	-
Cc1ccc(-c2cc(C(=O)NCCCN3CCOCC3)c3ccccc3n2)cc1C	-	46.5	-	-	-	-
O=C(NCCc1c[nH]c2ccccc12)C(=O)Nc1ccccc1	-	-	29	-	-	-
COc1ccc(OC)c(-n2c(-c3cnccn3)n[nH]c2=S)c1	.	-	-	?	?	-[3.69 µM]
COc1ccc(CCNC(=O)c2cc(Nc3ccccc3)nc3ccccc23)cc1OC	-	.	.	.	.	.
CN(C)C(=O)Oc1ccc(Cl)c2ccccc12	-	-	-	-	-	-
Cc1ccc(NC(=O)CCc2ccccc2)cc1C	-	.	.	.	.	-
O=S(=O)(c1ccc(F)cc1)N1CCC(n2cnc3ccccc32)CC1	-	-	-	.	-	-
COC(=O)c1ccccc1-n1cc2c(c1-c1cccc(C)c1)c(=O)n(C)c(=O)n2C	-	.	.	.	.	.
COc1ccc(-c2nc(C#N)c(N3CCCCC3)o2)cc1	-	-	-	-	-	-
